# Assay outcomes: PubChem, National Center for Advancing Translational Sciences (NCATS)
# Compounds with a hit are over-represented: about 3.4% of the library has one in this group of screens.
# IMPase Li inh = cell-permeable IMPase inhibitors with lithium potentiation | CHO-M1 cells, IP1 TR-FRET (IP-One), carbachol + lithium | Potency, µM (titrated, usually from 59.4 µM), inactives show at the highest dose activity, negative = IMPase inhibition, actives largely listed as inhibitors | actives 0.35% (n = 210,000) | AID 1457;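 note: IP1 builds up when IMPase is blocked and the TR-FRET signal falls; potency is the fitted concentration of half-maximal effect; plate controls were basal vehicle for no effect and high inhibitor control for full effect; nearly all actives have a fitted effect of over 50% in size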
#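 CHO-M1, 2000 cells/well, 16–30 h culture; cpd + low Li+, 30 min 37C; lysis with d2-IP1/Eu-anti-IP1 Ab, 10 min RT; TR-FRET 665/620 ratio and 620 channel; AC50 via Hill.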
# HTT ATP protect = cytoprotection in Huntington HTT-Q103 PC12 cell model; PC12 HTT-Q103 induced, cytoprotection, ATP luminescence, 40 h; Potency, µM (series often up to 56.4 µM), without a hit: cytoprotection (ATP increase), usual class: activators; actives 0.14% (n = 230,000); AID 1471; note: potency is the fitted concentration of half-maximal effect; % of control where 0% means no effect; nearly all actives have a fitted effect of over 45% in size
#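 Compounds added alongside 100 nM tebufenozide, which induces toxic Q103 huntingtin exon 1-GFP in stable PC12 cells; surviving cells quantified by luminescent ATP measurement. Medium: phenol red-free DMEM, 5% equine and 5% calf serum.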
# HttQ103 aggreg = inhibitors of mutant huntingtin aggregate formation in PC12 cells | PC12 HttQ103-GFP aggregates, Acumen cytometry, 40 h | actives 1.1% (n = 220,000) | Potency, µM (titrated, usually from 46.1 µM), inactives show top-dose activity change, negative = inhibition, most hits filed as inhibitors; note: potency is the fitted concentration of half-maximal effect; % is set by controls: 0 for no effect and ±100 for the full control effect; nearly all actives have a fitted effect of over 60% in size
#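 PC12 cells stably carrying ecdysone-inducible HTT exon 1 Q103–GFP were induced with tebufenozide (100 nM final) and treated with library compounds in titration. GFP aggregates in lysates were counted by laser scanning cytometry.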
# NPSR antag = antagonists of human neuropeptide S receptor cAMP signaling; Q6W5P4; Potency, µM (top dose mostly 38.3 µM), inactives show at the top dose activity change, negative = inhibition, actives largely listed as inhibitors; actives 1% (n = 220,000); CHO-NPSR cells, cAMP TR-FRET, antagonist mode; note: potency is the fitted concentration of half-maximal effect; % is set by controls: 0 for no effect and ±100 for the full control effect; nearly all actives have a fitted effect of over 50% in size
# Target sequence (Q6W5P4 whole entry, looked up): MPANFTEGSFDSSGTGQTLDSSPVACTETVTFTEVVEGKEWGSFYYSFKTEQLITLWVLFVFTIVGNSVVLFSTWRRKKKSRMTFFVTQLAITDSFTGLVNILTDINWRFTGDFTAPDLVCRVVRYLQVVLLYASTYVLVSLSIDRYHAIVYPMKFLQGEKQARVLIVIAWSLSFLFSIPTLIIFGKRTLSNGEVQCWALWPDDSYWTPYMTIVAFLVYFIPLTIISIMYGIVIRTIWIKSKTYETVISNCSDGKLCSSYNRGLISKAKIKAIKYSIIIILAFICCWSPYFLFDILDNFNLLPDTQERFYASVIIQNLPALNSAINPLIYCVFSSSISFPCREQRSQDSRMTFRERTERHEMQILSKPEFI
# IMPase cell inh = cell-permeable inhibitors of inositol monophosphatase (IMPase). P97697. CHO-M1 cells, IP1 accumulation, HTRF TR-FRET ratio. inhibition (IP1 accumulation), % at 46.1 µM. 120,000 tested, under 10 active; active = well fitted curve in the direction sought with a large enough effect in the signal ratio, not every such curve was filed as active; inconclusive = small, poorly fitted or top-dose-only effect, or a change in a side signal; inactive = no such curve, though single readings can be large or run the other way; the % refers to the signal ratio;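 note: cells stimulated with carbachol in lithium chloride buffer; plate controls were DMSO basal wells for no effect and reference inhibitor wells for full effect; higher means more IMPase inhibition seen as more IP1 and lower FRET ratio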
# Target sequence (P97697 whole entry, looked up): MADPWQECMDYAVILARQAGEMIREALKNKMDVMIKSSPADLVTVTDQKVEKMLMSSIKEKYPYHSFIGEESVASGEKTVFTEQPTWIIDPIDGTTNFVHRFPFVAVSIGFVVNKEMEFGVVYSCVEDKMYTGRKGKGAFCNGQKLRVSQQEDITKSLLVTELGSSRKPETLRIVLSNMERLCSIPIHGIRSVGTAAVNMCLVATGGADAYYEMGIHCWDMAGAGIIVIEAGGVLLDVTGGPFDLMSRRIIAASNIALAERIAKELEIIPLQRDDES
#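 CHO-M1 cells (CHO stably expressing M1 receptor), compound up to 46 uM final, stimulated with carbachol (50 uM as added) in buffer with 50mM LiCl, pH 7.4, 30 min at 37C. Cytosolic IP1 read by TR-FRET; AC50 from Hill fits.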
# PNC inhibitor = blocks assembly of the perinucleolar compartment; PC3M PTB-GFP, PNC prevalence imaging, 16 h; hits give low values; activity change (PNC), negative = inhibition, % at 10 µM; actives 3.1% (n = 140,000);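 active = readout at or below -70, meaning at least 70% loss of cells showing the perinucleolar compartment, a nuclear body marking cancer cells; inconclusive = readout between -30 and a set limit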;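 note: plate controls were DMSO wells for no effect and camptothecin positive control wells for full effect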
#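 PC3M cells stably expressing PTB-GFP, 750–1000 cells/well, treated 16 h at 37 °C with compound (23 nl of library stock), in duplicate. After paraformaldehyde fixation and Hoechst stain, imaged at 20x; PNC prevalence scored by image analysis.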
# Numbers without * were called inactive; ? = inconclusive; . = no result given; ! = a repeat was not active; [ ] = remark or other dose. Unless noted, calls come from the whole dose curve; as a rule, active = well fitted curve in the direction sought with a large enough effect; inconclusive = small, poorly fitted or top-dose-only effect, or another doubt; inactive = no such curve, though single readings can be large; an effect the other way counts as inactive or inconclusive.
SMILES,IMPase Li inh,HTT ATP protect,HttQ103 aggreg,NPSR antag,IMPase cell inh,PNC inhibitor
Cc1ccc(O)c(N=CC2=C(O)c3ccccc3C2=O)c1,10µM*,-15%,-29%,?,?,?
COc1ccc2c(c1)[nH]c1c(N3CCN(Cc4ccc5c(c4)OCO5)CC3)ncnc12,21%[38.3 µM],-100%,8.9µM*,13µM*,16,19
O=C1C(=O)N(CCCn2ccnc2)C(c2cccnc2)/C1=C(/O)c1ccc(Cl)cc1 (stereo not drawn),.,-8%[10 µM],.,.,.,.
CCOC(=O)CCNCC1COc2ccccc2O1 (stereo not drawn),9%[38.3 µM],1%[10 µM],7%,3%[46.1 µM],2[1.84 µM],-92*
COCC(=O)N1CCC2(CCCN(c3ccncc3)C2)CC1,9%,27%,.,.,.,.
Cc1ccc(-c2ccc(C(=O)O)c(C)n2)cc1,3%,8%[10 µM],4%,4%,.,-17
O=c1c(-c2cc(F)cc(F)c2)nc2cnc(N3CCOCC3)nc2n1C1CC1,8.9µM*,-7%,.,.,.,.
CCNc1ncc2nc(-c3cn(C)c4ccccc34)c(=O)n(Cc3ccc(F)cc3)c2n1,0%,25µM*,.,.,.,.
CCc1ccccc1NC(=O)c1nnn(CC(=O)Nc2cccc(C)c2C)c1N,10µM*,-50%,4%,?,?,21
O=C(NCCc1cccc(Cl)c1)c1cccs1,12%,?,?,-9%,.,.
CCSc1nc2ccccc2n1S(=O)(=O)c1ccccc1,18%[38.3 µM],-1%,8%,1%[46.1 µM],-5,22
CC(=O)c1c(C)c(C)c2n1CCn1c(C)ccc1-2,.,9%[10 µM],-27%[9.22 µM],-10%,.,.
Cc1ccc(OC(C)C)c(CN(CCO)CCO)c1,-6%[38.3 µM],-1%,-14%,2%[46.1 µM],5,-91*
Cc1cccc(-n2nc3c([n+]2[O-])CCc2nonc2-3)c1C,-2%,.,-1%,10%,.,9
CNC1=C(N(C(C)=O)c2ccc(Br)cc2)C(=O)c2ccccc2C1=O,8%,.,11µM*,-2%,.,-20
Nc1cc(C(=O)O)ccc1N1CCCCC1,1%,3%[10 µM],-8%,6%[46.1 µM],8,-100*
C[N+](C)(C)CCOP(=O)([O-])OP(=O)(O)OCC1OC(n2ccc(N)nc2=O)C(O)C1O (stereo not drawn),2%,12%,.,.,.,.
CCCOc1ccc(/C(O)=C2\C(=O)C(=O)N(CCCOC)C23C(=O)N(C)c2ccccc23)cc1 (stereo not drawn),10µM*,0%[0.074 µM],3%,?,?,-106*
CCc1cccc2c3c([nH]c12)[C@](CC)(CC(=O)O)OCC3,.,24%[1.9 µM],.,.,.,.
COc1ccccc1NC(=O)CN1CCN(c2ccccc2)CC1,3%,-35%,-11%[9.22 µM],-12%,.,.
Nc1c(C(=O)Nc2nc3ccccc3s2)sc2nc(-c3cccs3)ccc12,11µM*,-117%,?,10µM*,?,-28
Cc1nc(SCC(=O)Nc2ccccc2)c2oc3ccccc3c2n1,.,-21%[0.074 µM],0%,?,-5,?
N#CC1=C(N)NC(SCc2ccccc2)=C(C#N)C12CCCC2,1%,.,-13%,17%,.,-113*
Cc1nc(CSc2nc3[nH]ncc3c(=O)n2-c2ccccc2)cs1,16%[38.3 µM],-3%,10%,-14%[46.1 µM],15,-18
O=C(NC1C/C(=N/O)c2cc3c(cc21)OCO3)C(F)(F)F (stereo not drawn),-5%,4µM*,?,8%,.,.
SMILES,IMPase Li inh,HTT ATP protect,HttQ103 aggreg,NPSR antag,IMPase cell inh,PNC inhibitor
COc1ccccc1-c1cc(C(F)(F)F)nc(S(C)(=O)=O)n1,3%[38.3 µM],-149%,?,7.9µM*,3,?
CC(C)(C)c1nc(NC(=O)Nc2ccccc2)sc1Br,20%,-129%,11µM*,-51%,.,.
CCCCOC(=O)CNc1n[nH]c(=S)[nH]c1=O,4µM*,-6%,-6%,10µM*,?,?
O=C(Nc1nccs1)c1cc2c(s1)CCCCC2,9%[38.3 µM],-69%[10 µM],13µM*,?,-5,-2
O=C(Nc1ccccc1N1CCN(C(=O)c2ccccc2)CC1)c1cc2ccccc2o1,22%[38.3 µM],-33%,-5%,4µM*,-8,?
Cc1ccc(S(=O)(=O)c2nc(-c3cccc(C)c3)oc2N2CCCCC2)cc1,.,.,.,.,-4,.
Cc1cc2nc(C3CCN(CC4COc5ccccc5O4)CC3)[nH]c2cc1C (stereo not drawn),-8%[38.3 µM],36%[10 µM],3%,-4%[46.1 µM],16[1.84 µM],-82*
C(=C\c1ccccc1)/CN1CCN(C(c2ccccc2)c2ccccc2)CC1,22%,.,12%,13µM*!,6,18
NS(=O)(=O)c1ccc(NC(=O)c2ccc(CNS(=O)(=O)c3cc(C(F)(F)F)ccc3Cl)cc2)cc1,-9%,-1%[10 µM],-17%[9.22 µM],7%,.,.
CCOC(=O)c1c(C)oc2ccc(OC(=O)COc3c(F)c(F)c(F)c(F)c3F)cc12,1%,.,13µM*,4%,.,31
O=C(CC(NC(=O)c1ccccc1Cl)c1ccccc1)NCCc1ccc(Cl)cc1 (stereo not drawn),0%,5%[1.9 µM],12%,10%,-1,-108*
CC(=O)N1CCC2(CCN(Cc3ccncc3)CC2)CC1,-11%,-13%,.,.,.,.
COc1ccc(NC(=O)/C(C#N)=C/c2c(C)nn(-c3ccc(F)cc3)c2Cl)cc1Cl,-19%,-20%[10 µM],2%,-37%,.,-83*
CN1Cc2c(N)cccc2[C@H](c2ccccc2)C1,-10%,-48%[17.1 µM],.,.,-4[20.6 µM],.
O=C(CSc1nc2ccccc2o1)Nc1nc2c(s1)CCCC2,.,-74%[10 µM],.,.,.,.
O=c1[nH]cnc2sc3c(c12)CCCC3,3%[38.3 µM],11%,13µM*,-3%[46.1 µM],7,-25
C=C(C)COc1ccc(-c2[nH]ncc2Oc2cccc(OC)c2)c(O)c1,9%[38.3 µM],16%,?,?,11,30
CN1CCN(c2ncc3nc(-c4cc(F)cc(F)c4)c(=O)n(CCC#N)c3n2)CC1,15%,-3%,.,.,.,.
N#CC1=C(S)N(c2ccccc2)C(c2cccs2)NC1=O (stereo not drawn),-4%,-23%[10 µM],-11%,?,-2,35
COCC(=O)N1CCC2(CC1)CN(c1ccccc1)C2,-1%,12%,.,.,.,.
N#Cc1cc([N+](=O)[O-])cnc1N(CCO)CCO,-3%,14%[10 µM],13µM*,0%,.,-25
COc1cc(S(=O)(=O)NCC2CCCO2)ccc1Br (stereo not drawn),25%[38.3 µM],3%,2%,3%[46.1 µM],5,-112*
COC(=O)CC1[C@@]2(C)C[C@@]34OC5(C)OC6(CC[C@@]7(C)C(c8ccoc8)OC(=O)C(C(C)=O)C7[C@]6(O5)C(O)[C@@]3(O)C2O)[C@]14C (stereo partly drawn),0%,.,.,.,.,.
